The list is not random: actives were taken first. Their share in the collection is about 12%.
FMDV antiviral = antivirals against foot and mouth disease virus; actives 1.2% (n = 410,000); AID 1159524; Potency, µM (highest dose often 57.9 µM), for the others: top-dose activity change, negative = inhibition, most hits filed as inhibitors; FMDV antiviral cell-based qHTS; calls by dose curve; tested in HEK293T cells; further: read-out not given here; potency means the concentration at half of the fitted maximal effect; on the % scale 0 is the no-effect control and ±100 the full control effect; nearly all actives have a fitted effect of over 45% in size
Shiga toxin inh = blocks Shiga toxin action in Vero cells. inhibition, % at 38.7 µM. actives 9.2% (n = 290,000). Vero cells, Shiga toxin protein synthesis inhibition reporter; in the data active means inhibition mostly above about 28%, no sharp cut-off; inactive means mostly below about 43%; further: 0% is about no effect
CHX counter = counter-screen for Shiga toxin inhibitors: cycloheximide protein synthesis inhibition | actives 12% (n = 300,000) | max response, % | AID 2314 | cell reporter, cycloheximide protein synthesis inhibition counterscreen; in the data active means max response mostly above about 13%, no sharp cut-off; inactive means mostly below about 14%; further: read at 38.3 µM for the half of the compounds with a filed dose; 0% is about no effect
Sm TGR block = S. mansoni TGR enzyme inhibition. AID 485364. actives 3% (n = 360,000). Potency, µM (series often up to 114 µM), inactives show at the top dose activity change, negative = inhibition, most hits filed as inhibitors. purified TGR, DTNB reduction, TNB absorbance 405 nm; active means well fitted inhibition curve with a large enough effect; inconclusive means small, poorly fitted or top-dose-only effect; inactive means no such curve, though single readings can be large or run the other way; further: potency means the concentration at half of the fitted maximal effect; on the % scale 0 is the no-effect control and ±100 the full control effect; nearly all actives have a fitted effect of over 60% in size
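Kinetic colorimetric format: TGR-catalysed, NADPH-driven DTNB reduction monitored via TNB absorbance. Enzyme dispensed at 20 nM; compound exposure 15 min at room temperature before reaction start.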
* marks the source's active call; other numbers are inactive results; ! = not active in a repeat.

Screening CCOC(=O)c1c(C)[nH]c(C)c1S(=O)(=O)NCC(=O)Nc1ccc(C)c(N(C)C)c1 returned FMDV antiviral -1.6% and Sm TGR block 14.0%.
Screening CCC(C)NC(=O)C1CCN(S(=O)(=O)c2ccc3c(ccn3CC)c2)CC1 (stereo unspecified) returned FMDV antiviral 0.0% and Sm TGR block -0.8%.
For CSc1nnc(-c2ccco2)c(-c2ccco2)n1 the results were FMDV antiviral -12.6%, Shiga toxin inh 21.0, CHX counter 15.9 and Sm TGR block 1µM*.
CCCN1CCN(C(=O)c2ccc(-c3ccc([N+](=O)[O-])cc3)o2)CC1 was read as FMDV antiviral -23.2% and Sm TGR block inconclusive.
Screening COc1ccc(NC(=O)CN2CCN(CC(=O)Nc3ccc(F)cc3F)CC2)cc1 returned FMDV antiviral 19.3%, Shiga toxin inh 30.3*, CHX counter 24.4* and Sm TGR block -32.9%.
Screening CCC(C)NC(=O)CSc1ccc(NC(C)=O)cc1 (stereo unspecified) returned FMDV antiviral -17.1%, Shiga toxin inh -2.2, CHX counter -5.3 and Sm TGR block 1.2%.
For Clc1cccc(Cl)c1/C=C/c1ccn[nH]1 the results were FMDV antiviral 31.3%, Shiga toxin inh 66.8*, CHX counter 35.3* and Sm TGR block 17.5%.
For Cc1ccccc1NC(=O)c1c(NC(=O)c2ccncc2)sc2c1CCC(C(C)(C)C)C2 (stereo unspecified) the results were FMDV antiviral inconclusive and Sm TGR block 8.6%.
Screening O=C(/C=C/c1ccco1)N1CCN(S(=O)(=O)/C=C/c2ccccc2)CC1 returned FMDV antiviral -13.8%, Shiga toxin inh 48.7, CHX counter 29.6* and Sm TGR block 12.6µM*.
COc1ccc(/C=C/C(=O)NCCCNC(=O)/C=C/c2ccc(OC)c(OC)c2)cc1OC was read as FMDV antiviral 3.3%.
Cc1ccc(Nc2nc(N)nc(CN3CCN(C)CC3)n2)cc1 was read as FMDV antiviral 63.2%, Shiga toxin inh 81.3, CHX counter 32.2* and Sm TGR block -1.3%.
O=C(COC(=O)c1ccco1)c1ccc(F)cc1 was read as FMDV antiviral 55.1%, Shiga toxin inh 110.3*, CHX counter 54.6* and Sm TGR block 5.1%.
CCOc1cc(C(=O)NCc2ccc3c(c2)OCO3)cc(OCC)c1OCC was read as FMDV antiviral -4.7%, CHX counter -1.7 and Sm TGR block 35.5µM*.
Cc1noc(C)c1S(=O)(=O)N1CCCC(C(=O)Nc2ccc(Cl)cn2)C1 (stereo unspecified) was read as FMDV antiviral 31.6µM*, Shiga toxin inh 8.9, CHX counter 2.8 and Sm TGR block 4.4%.
`CCN1c2ccccc2-c2nc(SCC(=O)NCc3ccc(Cl)cc3)ncc2S1(=O)=O` gave FMDV antiviral -20.6% and Sm TGR block 7.2%.
`CCOC(=O)c1[nH]c2ccc(C)cc2c1N` gave FMDV antiviral 60.1%, Shiga toxin inh 61.3*, CHX counter 27.1* and Sm TGR block -19.6%.
Screening CCCOC(=O)c1c(N)sc(C(=O)OCC)c1C returned FMDV antiviral 55.6%, Shiga toxin inh active, CHX counter 37.3* and Sm TGR block -11.3%.
COc1ccc(/C=C2\SC(=O)N(CC(=O)NCCCn3ccnc3)C2=O)cc1 was read as FMDV antiviral 25.8%, Shiga toxin inh 18.9*, CHX counter 64.6* and Sm TGR block -21.3%.
Screening CCN1c2ccccc2N(C)C1(C)c1ccccc1 (stereo unspecified) returned FMDV antiviral inconclusive, Shiga toxin inh -11.6, CHX counter -3.0 and Sm TGR block 35.5µM*.
CCOC(=O)c1cc(NC(=O)c2ccccc2)c(=O)oc1C(F)(F)F was read as FMDV antiviral 24.7%, Shiga toxin inh 15.5, CHX counter 27.4* and Sm TGR block -23.8%.
Screening O=C(c1cccs1)N1CCc2ccccc21 returned FMDV antiviral 67.7%, Shiga toxin inh 70.2*, CHX counter 53.7* and Sm TGR block -2.3%.
For CC(=O)Nc1ccc(NC(=O)C(=O)c2cn(CC(=O)N3CCCC3)c3ccccc23)cc1 the results were FMDV antiviral -6.2%, Shiga toxin inh 22.8, CHX counter -0.6 and Sm TGR block -4.3%.
Screening COc1ccc(C)cc1NC(=O)C1CCN(S(=O)(=O)c2cc(Br)cc3c2N(C(C)=O)CC3)CC1 returned FMDV antiviral -9.0% and Sm TGR block -1.7%.
COC(=O)C(C)NC(=O)N1CCN(c2nnc(C)c3c(C)n(-c4ccc(Cl)cc4)nc23)CC1 (stereo unspecified) was read as FMDV antiviral inconclusive and Sm TGR block 7.4%.
`CCN1CCN(CCCCSc2ccccc2)CC1` gave Shiga toxin inh -0.5, CHX counter -3.8 and Sm TGR block -3.8%.
CC(C)(C)c1ccc(-c2noc(CCC(=O)N3CCOCC3)n2)cc1 was read as FMDV antiviral -30.9%, Shiga toxin inh 38.5, CHX counter 26.1* and Sm TGR block -1.2%.

Source: PubChem (National Center for Advancing Translational Sciences (NCATS))
